SMILES strings stand for the structures. Results filed as inconclusive are left out. Unmarked numbers belong to inactive results. The source made the active and inactive calls. Calls come from the whole dose curve; as a rule, active = well fitted cell-killing curve with a large enough effect; inconclusive = small, poorly fitted or top-dose-only effect, or effect the other way; inactive = flat fitted curve, though single readings scatter. Where a SMILES comes first, the peptide text is derived from it. [ ]: non-standard residue; d: D form. ξ: configuration not given here. ξPhe(βξ-Me) = CC(c1ccccc1)C(N)C(=O)O; GABA = NCCCC(=O)O
% is set by controls: 0 for no effect and ±100 for the full control effect; potency is the fitted concentration of half-maximal effect.

The subject of the assay is JEG-3. Kind of assay: Primary qHTS to identify gynecologic anti-cancer compounds using libraries of approved drugs and bioactive compounds (AID 1345084). Note: nearly all actives have a fitted effect of over 55% in size. Particulars: Gynecologic cancer cell panel viability, ATPlite luminescence, 48 h; series mostly up to 57.5 µM; activity change, negative = cytotoxicity: at the top concentration. In outline: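 48 h compound exposure at 37 C, 5% CO2; five-point qHTS. ATPlite luminescence readout of cell ATP.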
Turning to `COC(=O)C1C(CC(C)=O)C=CC(O)C12Oc1cc(C)cc(O)c1C2=O` (configuration not stated), the “activity change, negative = cytotoxicity” value is 1.79% [at 38.5 µM].
Same read-out and setting: then `CC1(C)CCC[C@@]2(C)[C@H]1[C@H](O)C=C1COC(=O)[C@@]12O`, with 2.49%; and `O=C(O)Cc1nn(Cc2nc3cc(C(F)(F)F)ccc3s2)c(=O)c2nccnc12`, with 0.0327%; and `CC1CCC2(C(=O)OC3OC(CO)C(O)C(O)C3O)CCC3(C(=O)O)C(=CCC4C5(C)CCC(OC6OC(C)C(O)C(O)C6O)C(C)(C)C5CCC43C)C2C1C` (configuration not stated), with -2.38% [at 25.3 µM].
On the same count and under the same terms, for `CCCCN(CCCC)C(=O)CN1C[C@H](c2ccc3c(c2)OCO3)[C@@H](C(=O)O)[C@@H]1c1ccc(OC)cc1` the value was -0.48%.
In the case of `CC(C)C(=O)O[C@@H]1[C@@H](O)[C@@H](O[C@H]2O[C@H](CO)[C@@H](O)[C@H](O)[C@H]2O)O[C@H](CO)[C@H]1O`, the “activity change, negative = cytotoxicity” value is 0.359% [at 25.3 µM].
Same read-out and setting: then `CC1(C)CC[C@]2(C(=O)O)CC[C@]3(C)C(=CCC4[C@@]5(C)CCC(O[C@@H]6OC[C@H](O)[C@H](O)[C@H]6O[C@@H]6O[C@H](CO)[C@@H](O)[C@H](O)[C@H]6O)[C@@](C)(CO)C5CC[C@]43C)[C@@H]2C1` (some centres not stated), with 9% [at 25.3 µM]; and `CCc1c(CC(N)=O)c2cc(OCCCP(=O)(O)O)ccc2n1Cc1ccccc1`, with 10.9%.
As for `COc1ccc(C[C@H](N)C(=O)N[C@H]2[C@@H](O)[C@H](n3cnc4c(N(C)C)ncnc43)O[C@@H]2CO)cc1`, the Potency was 3.98 µM (active).
For `COC(=O)C1=CO[C@@H](O[C@@H]2O[C@H](CO)[C@@H](O)[C@H](O)[C@H]2O)[C@@H]2[C@@H](C(=O)OC)[C@@H](O)C(O)[C@H]12` (some centres not stated), the “activity change, negative = cytotoxicity” value was 9.79% [at 25.3 µM].
Still for that read-out and setting: then `CC(C)CC1NC(=O)C(C(C)c2ccccc2)NC(=O)C(C(C)C)NC(=O)C(C)NC(=O)CCCNC(=O)C(Cc2c[nH]c3ccccc23)NC(=O)C(C)NC1=O` (stereo not drawn) (cyclo([GABA]AV[ξPhe(βξ-Me)]LAW); configuration not given here), with 4.93% [at 25.3 µM]; and `C=C1CCC2C(C)(C)C(O)CCC2(C)C1CCC(C)CCOC(=O)CCC(=O)O` (configuration not stated), with 0.678% [at 25.3 µM]; and `COc1cc(C)c(C(=O)O[C@H]2[C@@H](O)[C@H](n3ccc(=O)[nH]c3=O)O[C@@H]2CO)c(OC)c1`, with 5.53% [at 25.3 µM].
Same read-out and setting: for `COC(=O)C1=COC(O[C@@H]2O[C@H](CO)[C@@H](O)[C@H](O)[C@H]2O)/C(=C\COC(=O)c2ccc(OC3OC(CO)C(O)C(O)C3O)c(OC)c2)C1CC(=O)OCCc1ccc(O)cc1` (some centres not stated) the value was 2.03% [at 11.6 µM]; for `COc1cc(CC(COC2OC(CO)C(O)C(O)C2O)c2cc(/C=C/CO)cc(OC)c2O)ccc1O` (configuration not stated), 1.55% [at 25.3 µM]; for `CC1(C)C[C@H]2C3=CCC4[C@@]5(C)CC[C@H](O[C@H]6O[C@H](C(=O)O)[C@@H](O)[C@H](O)[C@H]6O[C@H]6O[C@H](CO)[C@@H](O)[C@H](O)[C@H]6O[C@@H]6O[C@H](CO)[C@@H](O)[C@H](O)[C@H]6O)[C@](C)(CO)C5CC[C@@]4(C)[C@]3(C)CC[C@@]2(C)[C@H](O[C@@H]2OC[C@H](O)[C@H](OC3O[C@H](CO)[C@@H](O)[C@H](O)[C@H]3O)[C@H]2O)[C@@H]1O` (some centres not stated), 2.5% [at 6.55 µM].
Consider `O=C1N(CC2CCCCN2)CCN1c1ccccc1` (configuration not stated), for which the “activity change, negative = cytotoxicity” value was -0.999%.
Turning to `CCCOc1ccn2c(C(C)=O)cc(-c3ccccc3S(C)(=O)=O)c2c1`, the “activity change, negative = cytotoxicity” value is 3.24%.
Consider `COc1cc(/C=C/C(=O)O[C@H]2[C@H](O)[C@@H](CO)O[C@@]2(CO)O[C@H]2O[C@H](COC(=O)c3ccc(O)cc3)[C@@H](O)[C@H](O)[C@H]2O)cc(OC)c1OC`, for which the “activity change, negative = cytotoxicity” value is 6.64% [at 25.3 µM].
Still for that read-out and setting: for `OC[C@H]1O[C@@H](n2cnc3c2NC=NC[C@H]3O)C[C@@H]1O` the value was -0.13%; for `CNc1nc(Nc2cnn([C@H]3CCN(C4COC4)C[C@@H]3F)c2Cl)ncc1C(F)(F)F`, -0.421%.
Take `CCCCS(=O)(=O)Nc1ncnc(OCCOc2ncc(Br)cn2)c1-c1ccc(Br)cc1`: the “activity change, negative = cytotoxicity” value was 16.5%.
Take `CC/C=C/CC1=C(CCCCCCCC(=O)O)CCC1=O`: the “activity change, negative = cytotoxicity” value is 1.45%.
Still for that read-out and setting: then `C[C@@H]1O[C@@H](OC[C@H]2O[C@@H](OCCc3ccccc3)[C@H](O)[C@@H](O)[C@@H]2O)[C@H](O)[C@H](O)[C@H]1O`, with -13.1% [at 25.3 µM]; and `C=C[C@](C)(CC/C=C(\C)C(=O)O)O[C@@H]1OC[C@H](O)[C@H](O)[C@H]1O`, with 15.4% [at 38.5 µM]; and `FC(F)(F)c1cc(C(F)(F)F)c2ccc3nc(-c4nnco4)cn3c2n1`, with 5.21%.
The same measure, in the same setting: for `C[C@@H]1O[C@@H](OC[C@H]2O[C@@H](OCC3CCC4CC3C4(C)C)[C@H](O)[C@@H](O)[C@@H]2O)[C@H](O)[C@H](O)[C@H]1O` (some centres not stated) the value was -1.64% [at 25.3 µM]; for `O=C1[C@H](O[C@@H]2O[C@H](CO)[C@@H](O)[C@H](O)[C@H]2O)Oc2ccccc2N1O`, 6.2% [at 38.5 µM]; for `C[C@@H]1O[C@@H](O[C@H]2[C@H](OC(=O)[C@]34CCC(C)(C)C[C@H]3C3=CCC5[C@@]6(C)C[C@H](O)[C@H](O[C@@H]7O[C@H](CO[C@@H]8OC[C@H](O)[C@H](O)[C@H]8O)[C@@H](O)[C@H](O)[C@H]7O)C(C)(C)C6CC[C@@]5(C)[C@]3(C)C[C@H]4O)OC[C@@H](O)[C@@H]2O)[C@H](O)[C@H](O[C@@H]2OC[C@](O)(CO)[C@H]2O)[C@H]1O[C@@H]1OC[C@H](O)[C@H](O[C@@H]2OC[C@@H](O)[C@H](O)[C@H]2O)[C@H]1O` (some centres not stated), -3.85% [at 6.55 µM].
On the same count and under the same terms, then `COC(=O)C1C(c2ccc(O)cc2)C(C(=O)OC)C1c1ccc(O)cc1` (configuration not stated), with 9.3% [at 38.5 µM]; and `CCN[C@@H]1C[C@H](N)[C@@H](O[C@H]2OC(CN)=CC[C@H]2N)[C@H](O)[C@H]1O[C@H]1OC[C@](C)(O)[C@H](NC)[C@H]1O`, with 2.62% [at 25.3 µM]; and `CCOC(=O)[C@H]1O[C@@H]1C(=O)N[C@@H](CC(C)C)C(=O)NCCC(C)C`, with -5.2%.
Regarding `CC(=O)N1c2ccccc2C2(O)CC3C(=O)NC(CC(C)C)C(=O)N3C12` (configuration not stated), the “activity change, negative = cytotoxicity” value is -0.76% [at 38.5 µM].
As for `CC(C)=CCC/C(C)=C/CC/C(C)=C/CC[C@]1(C)CCc2cc(O)cc(C)c2O1`, the “activity change, negative = cytotoxicity” value is -15.5% [at 25.3 µM].
On the same count and under the same terms, for `O=C(c1ccc(NS(=O)(=O)c2cccc3cccnc23)cc1)N1CCN(CC2CC2)CC1` the value was 4.06%; for `COc1cc(N2CCC(O)CC2)ccc1Nc1cc(Nc2ccccc2S(=O)(=O)C(C)C)c2cc[nH]c2n1`, 5.03% [at 38.5 µM].
Still for that read-out and setting: for `C[C@@H]1O[C@@H](O[C@H]2[C@H](OC(=O)[C@]34CCC(C)(C)C[C@H]3C3=CCC5[C@@]6(C)C[C@H](O)[C@H](O[C@@H]7O[C@H](CO)[C@@H](O[C@@H]8O[C@H](CO)[C@@H](O)[C@H](O)[C@H]8O)[C@H](O)[C@H]7O)[C@@](C)(CO)C6[C@H](O)C[C@@]5(C)[C@]3(C)C[C@H]4O)OC[C@H](O)[C@@H]2O)[C@H](O)[C@H](O)[C@H]1O[C@@H]1OC[C@@H](O)[C@H](O[C@@H]2OC[C@](O)(CO)[C@H]2O)[C@H]1O` (some centres not stated) the value was 7.67% [at 6.55 µM].

These data come from PubChem BioAssay (NCATS).
